# Values joined by “and” are separate entries in the source; they are usually repeats but may differ in a detail not shown here. Identical values can stand only once. Results filed as inconclusive are left out. Entries that show only a call come without a potency. Where a structure was tested more than once in an assay, its records may differ in their call. Active and inactive are the calls of the source. Unless noted, calls come from the whole dose curve; as a rule, active = well fitted curve in the direction sought with a large enough effect in the repeat runs; inconclusive = weak or mixed curves; inactive = no such curve, though single readings can be large; an effect the other way counts as inactive or inconclusive.
# Assays:
# [1] = molecular target: Retinoic acid receptor RXR-alpha (Homo sapiens) (UniProt P19793); experiment: qHTS assay to identify small molecule agonists of the RXR signaling pathway (AID 1159527; calls by dose curve; note: nearly all actives have a fitted effect of over 35% in size)
# Chain of Retinoic acid receptor RXR-alpha (Homo sapiens) (P19793 whole entry, looked up): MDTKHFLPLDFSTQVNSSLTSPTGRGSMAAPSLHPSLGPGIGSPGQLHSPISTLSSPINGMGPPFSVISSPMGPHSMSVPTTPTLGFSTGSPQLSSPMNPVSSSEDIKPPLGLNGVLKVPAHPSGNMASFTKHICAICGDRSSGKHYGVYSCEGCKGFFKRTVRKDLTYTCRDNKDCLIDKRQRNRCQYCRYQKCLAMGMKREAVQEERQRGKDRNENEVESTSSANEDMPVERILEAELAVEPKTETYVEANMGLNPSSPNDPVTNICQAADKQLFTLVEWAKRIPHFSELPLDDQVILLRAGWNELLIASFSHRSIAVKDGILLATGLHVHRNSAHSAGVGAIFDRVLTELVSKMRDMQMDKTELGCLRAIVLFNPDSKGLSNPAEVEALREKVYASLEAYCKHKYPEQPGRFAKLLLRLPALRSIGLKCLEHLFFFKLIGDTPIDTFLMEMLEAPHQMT
# In short: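 Read-out: beta-lactamase FRET ratio (405 nm excitation, 460 and 530 nm emission) after 2 hr substrate loading at room temperature. Cells were RXR-alpha-UAS-bla HEK 293T treated with compounds for 16 hr in 2% charcoal-stripped FBS medium.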
# [2] = qHTS assay to identify small molecule antagonists of the retinoid acid receptor (RAR) signaling pathway - cell viability counter screen (AID 1159551); note: nearly all actives have a fitted effect of over 35% in size; note: potency is the fitted concentration of half-maximal effect
# In short: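 Retinol-stimulated (1 uM final) C3RL4 cells, compound 6 h, 37 C; readout CellTiter-Glo luminescence (ATP) after 30 min RT incubation.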
# [3] = qHTS assay to identify small molecule agonists of the RXR signaling pathway - cell viability counter screen (AID 1159529); note: nearly all actives have a fitted effect of over 50% in size; note: potency is the fitted concentration of half-maximal effect
# In short: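 HEK 293T RXRa-bla cells, 2% CS-FBS; 5 h settle; cpd 16 h 37 C, 5% CO2; CellTiter-Glo 30 min RT, luminescence. Tetraoctyl ammonium bromide as positive control.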
# [4] = qHTS assay to identify small molecule antagonists of the retinoic acid receptor (RAR) signaling pathway (AID 1159552; note: nearly all actives have a fitted effect of over 50% in size; note: potency is the fitted concentration of half-maximal effect)
# In short: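 Cells of the C3RL4 line were seeded, incubated overnight, then dosed with compounds in DMSO followed immediately by retinol (1 uM final). Six hours later luciferase detection reagent went in; signal was measured after 30 min at RT.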
# [5] = qHTS assay to identify small molecule agonists of the retinoic acid receptor (RAR) signaling pathway (AID 1159553); settings: C3RL4 RARE luciferase reporter, agonist, 6 h; activation: at 73.3 µM (top of the series) unless noted; note: potency is the fitted concentration of half-maximal effect
# In short: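 Reporter readout comes from luciferase under RARE control in C3RL4 cells; compound exposure lasts 6 hr at 37 C in 5% CO2, and luminescence is recorded following a 30 min room-temperature incubation with reagent.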
# [6] = qHTS assay to identify small molecule antagonists of the estrogen related receptor (ERR) signaling pathway (AID 1224819; note: potency is the fitted concentration of half-maximal effect; nearly all actives have a fitted effect of over 50% in size)
# In short: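 Luminescence readout (One-Glo, 30 min, RT) of ERR cell line after 18 h compound exposure at 37 C; cells seeded 2,000/well, pre-incubated 6 h, compounds pinned from DMSO stocks.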
# [7] = qHTS assay to identify small molecule agonists of the estrogen related receptor (ERR) signaling pathway (AID 1224820)
# In short: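 Quantitative HTS of the LOPAC library used NTP ERR reporter cells treated 18 h at 37 C. Signal is luminescence after One-Glo addition and a 30 min room-temperature incubation.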
# [8] = tested on: estrogen-related receptor alpha (ERRalpha) with PGC-1alpha coactivator, human; experiment: qHTS assay to identify small molecule antagonists of the estrogen related receptor signaling pathway with the pleiotropic PPARgamma coactivator (PGC) (AID 1224821; calls by dose curve; note: nearly all actives have a fitted effect of over 50% in size; note: potency is the fitted concentration of half-maximal effect)
# In short: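 Quantitative HTS for antagonism: PGC/ERR cells received compounds after 6 h attachment and were incubated 18 h at 37 C, with luminescence (One-Glo) as the endpoint.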
# [9] = qHTS assay to identify small molecule antagonists of the estrogen related receptor (ERR) signaling pathway - cell viability counter screen (AID 1224818);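 note: viability measured after 17.5 h of compound exposure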
# In short: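 After a 6 h pre-incubation, ERR cells were dosed by pin tool with compounds, positive/negative controls or DMSO alone. Following 17.5 h at 37 C and 30 min with CellTiter-Fluor, fluorescence was recorded.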
# [10] = qHTS assay to identify small molecule antagonists of the estrogen related receptor signaling pathway with the pleiotropic PPARgamma coactivator (PGC) cell viability counter screen (AID 1224822; note: potency is the fitted concentration of half-maximal effect;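 note: viability read after 17.5 h compound exposure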)
# In short: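 PGC/ERR cells were plated at 2,000 per well and allowed 6 h to settle before compound addition. Following 17.5 h at 37 C, CellTiter-Fluor reagent was added and fluorescence was read 30 min later.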
smiles,measurement,setting,value
C[C@]12CCC(=O)C(O)=C1CC[C@@H]1[C@@H]2CC[C@]2(C)C(=O)CC[C@@H]12,Potency,[1],inactive
same,Potency,[2],inactive
O=C(Nc1ccc(Br)cc1)c1cc(Br)cc(Br)c1O,Potency,[3],24.5 µM (active)
same,Potency,[2],inactive
same,Potency,[4],inactive
same,Potency,[5],inactive
C=C(C)[C@H]1Cc2c(ccc3c2O[C@@H]2COc4cc(OC)c(OC)cc4[C@@H]2C3=O)O1,Potency,[3],inactive
same,Potency,[5],inactive
same,Potency,[6],0.081 µM (active)
same,Potency,[7],inactive
same,Potency,[8],0.0361 µM (active)
Cc1c(COC(=O)[C@@H]2[C@H](/C=C(\Cl)C(F)(F)F)C2(C)C)cccc1-c1ccccc1,Potency,[3],inactive
same,Potency,[2],inactive
same,Potency,[4],inactive
same,Potency,[5],inactive
C#C[C@]1(O)CC[C@H]2[C@@H]3CCC4=CC(=O)CC[C@]4(C)[C@H]3CC[C@@]21C,Potency,[3],inactive
same,Potency,[2],inactive
same,Potency,[4],inactive
same,Potency,[5],inactive
NNC(N)=S,Potency,[3],18.1 µM (active)
same,Potency,[2],inactive
same,Potency,[4],inactive
CCC(=O)O[C@H]1CC[C@H]2[C@@H]3CCC4=CC(=O)CC[C@]4(C)[C@H]3CC[C@]12C,Potency,[3],49 µM (active)
same,Potency,[2],inactive
same,Potency,[4],48.6 µM (active) and inactive
same,Potency,[5],inactive
Nc1ccc(-c2ccccc2)cc1,Potency,[3],inactive
same,Potency,[2],inactive
same,Potency,[4],62.8 µM (active) and inactive
same,Potency,[5],35.3 µM (active) and 9.69 µM (active)
c1cc(OCC2CO2)ccc1Cc1ccc(OCC2CO2)cc1 (stereo unspecified),Potency,[3],inactive
same,Potency,[2],inactive
same,Potency,[4],inactive
same,Potency,[5],inactive
Nc1ccncc1,Potency,[1],inactive
same,Potency,[3],inactive
same,Potency,[2],inactive
same,outcome,[9],inactive
same,Potency,[10],inactive
CC(C)=CC1C(C(=O)OCc2coc(Cc3ccccc3)c2)C1(C)C (stereo unspecified),Potency,[2],inactive
same,Potency,[4],inactive
same,Potency,[5],inactive
CCOc1cc(C=O)ccc1O,Potency,[3],inactive
same,Potency,[2],inactive
same,Potency,[4],inactive
same,Potency,[5],inactive
O=P(Oc1ccccc1)(Oc1ccccc1)Oc1ccccc1,Potency,[2],inactive
Oc1c(Cl)c(Cl)c(Cl)c(Cl)c1Cl,Potency,[3],inactive
same,Potency,[2],inactive
same,Potency,[4],inactive
same,Potency,[5],inactive
C#CCOS(=O)OC1CCCCC1Oc1ccc(C(C)(C)C)cc1 (stereo unspecified),Potency,[3],27.6 µM (active) and 43.6 µM (active)
same,Potency,[4],13.7 µM (active) and 15.4 µM (active)
same,Potency,[5],inactive
O=S(=O)(Oc1ccc(Cl)cc1)c1ccc(Cl)cc1,Potency,[3],inactive
same,Potency,[2],inactive
same,Potency,[4],inactive
same,Potency,[5],inactive
CCN(CC)N=O,Potency,[3],inactive
same,Potency,[2],inactive
same,Potency,[4],inactive
same,Potency,[5],inactive
O=c1oc2ccccc2c(O)c1C(CC(O)c1ccc(-c2ccc(Br)cc2)cc1)c1ccccc1 (stereo unspecified),Potency,[2],inactive
C[C@]12CCC(=O)C[C@@H]1CC[C@@H]1[C@@H]2CC[C@]2(C)[C@@H](O)CC[C@@H]12,Potency,[3],inactive
same,Potency,[2],inactive
same,Potency,[4],42.7 µM (active) and inactive
same,Potency,[5],inactive
CCC(CC)Nc1c([N+](=O)[O-])cc(C)c(C)c1[N+](=O)[O-],Potency,[2],inactive
NNC(=S)NN,Potency,[2],inactive
CCOCN(C(=O)CCl)c1c(C)cccc1CC,Potency,[3],inactive
same,Potency,[2],inactive
same,Potency,[5],inactive
COc1ccc(C(CN(C)C)C2(O)CCCCC2)cc1 (stereo unspecified),Potency,[1],inactive
same,Potency,[3],inactive
same,Potency,[2],inactive
same,outcome,[9],inactive
same,Potency,[10],inactive
CCCCCCCCC(=O)NCc1ccc(O)c(OC)c1,Potency,[3],inactive
same,Potency,[2],inactive
same,Potency,[4],inactive
O=C1C=CC(=O)C=C1,Potency,[1],inactive
same,Potency,[3],inactive
same,Potency,[2],inactive
same,outcome,[9],inactive
same,Potency,[10],inactive
CCOC(=S)S,Potency,[3],23.3 µM (active)
same,Potency,[4],inactive
Cc1ccc(OP(=O)(Oc2ccc(C)cc2)Oc2ccc(C)cc2)cc1,Potency,[3],inactive
same,Potency,[2],inactive
same,Potency,[4],inactive
same,Potency,[5],inactive
Cc1cccc(N)c1N,Potency,[3],inactive
same,Potency,[2],inactive
same,Potency,[4],inactive
same,Potency,[5],1.05 µM (active) and 2.43 µM (active)
N[C@@H](Cc1ccc(N(CCCl)CCCl)cc1)C(=O)O,Potency,[3],inactive
same,Potency,[2],inactive
same,Potency,[5],inactive
CCc1cccc(CC)c1N(COC)C(=O)CCl,Potency,[3],inactive
same,Potency,[2],inactive
Nc1ccc(-c2ccc(N)c(N)c2)cc1N,Potency,[3],inactive
same,Potency,[2],inactive
same,Potency,[4],inactive
same,Potency,[5],10.8 µM (active) and 8.63 µM (active)
CC(C)(OOC(C)(C)c1ccccc1)c1ccccc1,Potency,[2],inactive
same,Potency,[4],inactive
same,Potency,[5],inactive
Oc1cc(Cl)ccc1Oc1ccc(Cl)cc1Cl,Potency,[1],inactive
same,Potency,[3],17.8 µM (active)
same,Potency,[2],31.4 µM (active)
same,Potency,[7],inactive
same,Potency,[8],inactive
same,Potency,[10],38.6 µM (active)
CC(C)Oc1cc(-n2nc(C(C)(C)C)oc2=O)c(Cl)cc1Cl,Potency,[2],inactive
same,Potency,[5],inactive
OCC(O)CO,Potency,[3],inactive
same,Potency,[2],inactive
same,Potency,[4],inactive
same,Potency,[5],inactive
O=[N+]([O-])c1ccc(O)c([N+](=O)[O-])c1,Potency,[3],12.3 µM (active)
same,Potency,[2],inactive
same,Potency,[4],inactive
same,Potency,[5],inactive
Cc1cc(Cl)ccc1OCCCC(=O)O,Potency,[3],inactive
same,Potency,[2],inactive
same,Potency,[4],inactive
same,Potency,[5],inactive
Cc1ccc(N)c(N)c1,Potency,[3],inactive
same,Potency,[2],inactive
same,Potency,[4],inactive
same,Potency,[5],1.54 µM (active) and 1.22 µM (active)

# Reference: PubChem BioAssay (Tox21)
